The panel holds about 83,000 compounds, 20% with a hit somewhere; the sample as a whole holds those more often.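 Percent growth is the endpoint: 0 to 100 indicates growth inhibition (40 means 60% inhibition), 0 means no net growth, and negative values indicate cell death.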 Unmarked numbers belong to inactive results. Active and inactive are the calls of the source. How the source made its calls: active means growth percent below 10; inactive means the rest.
Assays:
Assay in all cases: NCI-60 one-dose screen, 48 h (100 = growth as untreated, 0 = no growth, -100 = all killed)
Conditions in all cases: 10 µM unless noted
NCI-H23 lung = test system: NCI-H23 lung
NCI-H226 lung = test system: NCI-H226 lung
NCI-H322M lung = test system: NCI-H322M lung
HOP-62 NSCLC = test system: HOP-62 NSCLC
NCI-H460 lung = test system: NCI-H460 lung
HOP-92 NSCLC = test system: HOP-92 NSCLC
NCI-H522 lung = test system: NCI-H522 lung
A549/ATCC NSCLC = test system: A549/ATCC NSCLC
786-0 renal = test system: 786-0 renal
COLO 205 colon = test system: COLO 205 colon

| SMILES | growth (NCI-H23 lung) | growth (NCI-H226 lung) [%] | growth (NCI-H322M lung) [%] | growth (HOP-62 NSCLC) [%] | growth (NCI-H460 lung) | growth (HOP-92 NSCLC) | growth (NCI-H522 lung) | growth (A549/ATCC NSCLC) [%] | growth (786-0 renal) [%] | growth (COLO 205 colon) |
| --- | --- | --- | --- | --- | --- | --- | --- | --- | --- | --- |
| NCCn1cc(-c2nc(-c3c[nH]c4ncccc34)cs2)c2ccccc21 | 83% | 70.6 | 74.6 | 75.4 | 89.8% | 54.3% | 90.4% | 76.8 | 89.8 | 96.7% |
| COC(=O)[C@]12CC[C@@H](C)[C@H](C)[C@@H]1C1=CC[C@@H]3[C@@]4(C)C=C(O)C(=O)C(C)=C4CC[C@@]3(C)[C@]1(C)CC2 | 22.1% | 22.4 | 82.6 | 56.4 | 46.8% | 26.4% | -14.1% (active) | 39.5 | 68 | 37.1% |
| COc1cccc(-c2nn(-c3ccccc3)cc2-c2ccnc(NCCNS(=O)(=O)c3ccc(Cl)cc3)c2)c1 | 32% | 41.8 | 63.8 | 53.5 | 32.9% | 7.77% (active) | 12.4% | 27.4 | 40.3 | 4.94% (active) |
| COc1ccc2[nH]c(-c3ccc(Cl)cc3)cc(=O)c2c1 | 94.5% | 97.6 | 92 | 104 | 100% | 88.6% | 86.7% | 96.3 | 88.3 | 105% |
| c1cnc2[nH]cc(-c3csc(-c4cn(CCCN5CCCCC5)c5ccccc45)n3)c2c1 | 79.7% | 77 | 83.8 | 54.6 | 10.1% | 35.1% | 79.2% | 58.3 | 56.3 | -74% (active) |
| Cc1cc(N2CCN(C)CC2)nc(N(CCNc2ccnc3cc(Cl)ccc23)Cc2ccco2)n1 | 57.5% | 92.9 | 51 | 26.8 | 24.3% | 49.2% | 53.7% | 41.4 | 32.6 | -5.82% (active) |
| Cc1ccc(S(=O)(=O)Nc2ccc(-c3cc(-c4cccc(F)c4)c(C#N)c(=O)[nH]3)cc2)cc1 | 87.7% | 79.6 | 90 | 92.3 | 98.2% | 72.9% | 87.2% | 68.2 | 102 | 115% |
| Cn1cc(-c2csc(-c3cn(CCNC(=O)OC(C)(C)C)c4ccc(F)cc34)n2)c2cccnc21 | 57% | 50.8 | 83.9 | 65.7 | 85.9% | 49.2% | 44.3% | 63.1 | 88.1 | 67.5% |
| COc1cc(NC(C)CN(CC(C)C)C(C)C)c2ncccc2c1 (stereo not given) | 83.7% | 89.7 | 100 | 109 | 106% | 74.4% | 101% | 105 | 111 | 96.9% |
| Fc1ccc(Nc2nnc(-c3ccc(Cl)cc3)o2)cc1 | 95% | 93.8 | 103 | 89.5 | 105% | 95.5% | 74% | 81.3 | 104 | 94.2% |
| Cn1cc(-c2csc(-c3cn(CCN)c4ccccc34)n2)c2cccnc21 | 59.3% | 66.4 | 70.9 | 40.1 | 24.8% | 37.6% | 65.8% | 40 | 46.7 | 20.7% |
| O=C(NO)c1ccc(Cn2c(=O)n(-c3ccccc3)c(=O)c3ccccc32)cc1 | -38.7% (active) | 41.3 | 38.8 | 29.3 | 39% | 48.4% | -21.7% (active) | 37.7 | 71 | -62.4% (active) |
| N#CCCCCCn1c2ccccc2c2c3c(c4c5ccccc5n(CCCCCC#N)c4c21)C(=O)N(O)C3=O | 72.5% | 79.1 | 81.5 | 37.1 | 87.7% | 87.4% | 53.7% | 94.5 | 92.1 | 84.6% |
| COc1ccc(-c2cc(/C=C/C(=O)c3ccc(N)cc3)[nH]n2)cc1 | 27.3% | 24.5 | 12.4 | 15.4 | -50% (active) | 73.6% | -24.3% (active) | 18.6 | 17.8 | 7.56% (active) |
| COc1ccc(NC(=O)c2ccc3c(c2)nc(-c2cc4ccccc4[nH]c2=O)n3-c2cc(C(C)(C)C)[nH]n2)cc1 | 90.4% | 99 | 91.7 | 98.7 | 97.4% | 90.8% | 72.8% | 93.7 | 92.4 | 96.4% |
